Calls of active or inactive are those of the source. The calls were made as follows: active = hit-call score of the fitted dose curve at least 0.9, where 1 is the maximum; inactive = score below 0.9.

Experiment [1] can be described thus: CEETOX_H295R_CORTISOL: CeeTox H295R High-throughput Steroidogenesis Assay for Cortisol (AID 2283438).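 Also: cortisol secreted into medium quantified by LC-MS/MS.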 As to conditions: actives raise or lower the signal. Put shortly: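 Human adrenocortical H295R cells (passage ≤10) received test chemicals for 48 h after forskolin priming. Secreted cortisol was measured by LC-MS/MS.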
The nature of experiment [2]: CEETOX_H295R_DOC: CeeTox H295R High-throughput Steroidogenesis Assay for DOC (AID 2283439). As to conditions: actives raise or lower the signal. Put shortly: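 Secreted DOC was quantified from H295R media by HPLC-MS/MS after 48 h chemical exposure following 48 h forskolin (10 uM) prestimulation. Values were fitted in both directions relative to DMSO, the negative control and baseline.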

Experiment [3] in a line: CEETOX_H295R_PROG: CeeTox H295R High-throughput Steroidogenesis Assay for Progesterone (PROG) (AID 2283442).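 As to AC50: human H295R adrenal cells primed with 10 µM forskolin before dosing.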 As to conditions: actives raise or lower the signal. In outline: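 Measured analyte is progesterone secreted by H295R cells at 48 h of chemical treatment, following 10 uM forskolin priming. Quantitation used HPLC-MS/MS against a 7-point standard curve; cytotoxicity was checked by MTT absorbance.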

Read-out in experiment [4]: Tumor necrosis factor receptor superfamily member 6 (Homo sapiens) (UniProt P25445)
The experiment is described as follows: LTEA_HepaRG_FAS: Life Technologies and Expression Analysis (LTEA) Assay for Fas cell surface death receptor (FAS) using HepaRG (AID 2283447). As to conditions: mRNA level, 48 h; actives raise or lower the signal. Put shortly:
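Differentiated human HepaRG cells, pre-cultured 48 h, were exposed in duplicate for 48 h to 8-point half-log concentrations (top 100 uM, 0.5% DMSO) in serum-free induction medium; FAS mRNA measured by qRT-PCR, normalized to ACTB/GAPDH/POLR2A, bidirectional fit versus DMSO.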

Read-out in experiment [5]: Fatty acid synthase (Homo sapiens) (UniProt P49327)
The experiment is described as follows: LTEA_HepaRG_FASN: Life Technologies and Expression Analysis (LTEA) Assay for Fatty Acid Synthase (FASN) using HepaRG (AID 2283448). As to conditions: mRNA level, 48 h; actives raise or lower the signal. In outline:
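Transcript-level assay: HepaRG liver cells are treated for 48 h across an eight-point range topping at 100 uM, and FASN mRNA, normalized to three housekeeping genes, is compared with DMSO controls in both directions.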

Read-out in experiment [6]: Cyclin D2 (CCND2), CCND2 (gene 894)
Put plainly: LTEA_HepaRG_CCND2: Life Technologies and Expression Analysis (LTEA) Assay for Cyclin D2 (CCND2) using HepaRG (AID 2283449).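 Also: CCND2 transcript measured by TaqMan qRT-PCR and normalised to three housekeeping genes.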 The conditions noted are these: mRNA level, 48 h; actives raise or lower the signal. In outline: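 Differentiated human HepaRG cells were exposed for 48 h in serum-free induction medium to eight half-log concentrations topping at 100 uM (0.5% DMSO vehicle). CCND2 mRNA was quantified by TaqMan qRT-PCR, normalised to ACTB, GAPDH and POLR2A, and fitted bidirectionally against DMSO.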

Read-out in experiment [7]: Cyclin Dependent Kinase Inhibitor 1A (CDKN1A), CDKN1A (gene 1026)
Put plainly: LTEA_HepaRG_CDKN1A: Life Technologies and Expression Analysis (LTEA) Assay for Cyclin Dependent Kinase Inhibitor 1A (CDKN1A) using HepaRG (AID 2283450). As to conditions: mRNA level, 48 h; actives raise or lower the signal. Put shortly: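 Gain or loss of CDKN1A transcript is scored by bidirectional fitting against 0.5% DMSO vehicle. Human HepaRG cultures receive chemicals for 48 h across an 8-point series peaking at 100 uM; expression comes from qRT-PCR.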

Read-out in experiment [8]: Cyclin D1 (CCND1), CCND1 (gene 595)
The experiment is described as follows: LTEA_HepaRG_CCND1: Life Technologies and Expression Analysis (LTEA) Assay for Cyclin D1 (CCND1) using HepaRG (AID 2283451).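 As to AC50: TaqMan qRT-PCR transcript level normalised to ACTB GAPDH and POLR2A housekeeping genes.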 The conditions noted are these: mRNA level, 48 h; actives raise or lower the signal. Put shortly: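 Expression change is measured by qRT-PCR in HepaRG cells after 48 h treatment across eight concentrations topping at 100 uM, with duplicate wells and DMSO (0.5%) serving as baseline for bidirectional fitting.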

Chain of Fatty acid synthase (Homo sapiens) (P49327 whole entry, looked up): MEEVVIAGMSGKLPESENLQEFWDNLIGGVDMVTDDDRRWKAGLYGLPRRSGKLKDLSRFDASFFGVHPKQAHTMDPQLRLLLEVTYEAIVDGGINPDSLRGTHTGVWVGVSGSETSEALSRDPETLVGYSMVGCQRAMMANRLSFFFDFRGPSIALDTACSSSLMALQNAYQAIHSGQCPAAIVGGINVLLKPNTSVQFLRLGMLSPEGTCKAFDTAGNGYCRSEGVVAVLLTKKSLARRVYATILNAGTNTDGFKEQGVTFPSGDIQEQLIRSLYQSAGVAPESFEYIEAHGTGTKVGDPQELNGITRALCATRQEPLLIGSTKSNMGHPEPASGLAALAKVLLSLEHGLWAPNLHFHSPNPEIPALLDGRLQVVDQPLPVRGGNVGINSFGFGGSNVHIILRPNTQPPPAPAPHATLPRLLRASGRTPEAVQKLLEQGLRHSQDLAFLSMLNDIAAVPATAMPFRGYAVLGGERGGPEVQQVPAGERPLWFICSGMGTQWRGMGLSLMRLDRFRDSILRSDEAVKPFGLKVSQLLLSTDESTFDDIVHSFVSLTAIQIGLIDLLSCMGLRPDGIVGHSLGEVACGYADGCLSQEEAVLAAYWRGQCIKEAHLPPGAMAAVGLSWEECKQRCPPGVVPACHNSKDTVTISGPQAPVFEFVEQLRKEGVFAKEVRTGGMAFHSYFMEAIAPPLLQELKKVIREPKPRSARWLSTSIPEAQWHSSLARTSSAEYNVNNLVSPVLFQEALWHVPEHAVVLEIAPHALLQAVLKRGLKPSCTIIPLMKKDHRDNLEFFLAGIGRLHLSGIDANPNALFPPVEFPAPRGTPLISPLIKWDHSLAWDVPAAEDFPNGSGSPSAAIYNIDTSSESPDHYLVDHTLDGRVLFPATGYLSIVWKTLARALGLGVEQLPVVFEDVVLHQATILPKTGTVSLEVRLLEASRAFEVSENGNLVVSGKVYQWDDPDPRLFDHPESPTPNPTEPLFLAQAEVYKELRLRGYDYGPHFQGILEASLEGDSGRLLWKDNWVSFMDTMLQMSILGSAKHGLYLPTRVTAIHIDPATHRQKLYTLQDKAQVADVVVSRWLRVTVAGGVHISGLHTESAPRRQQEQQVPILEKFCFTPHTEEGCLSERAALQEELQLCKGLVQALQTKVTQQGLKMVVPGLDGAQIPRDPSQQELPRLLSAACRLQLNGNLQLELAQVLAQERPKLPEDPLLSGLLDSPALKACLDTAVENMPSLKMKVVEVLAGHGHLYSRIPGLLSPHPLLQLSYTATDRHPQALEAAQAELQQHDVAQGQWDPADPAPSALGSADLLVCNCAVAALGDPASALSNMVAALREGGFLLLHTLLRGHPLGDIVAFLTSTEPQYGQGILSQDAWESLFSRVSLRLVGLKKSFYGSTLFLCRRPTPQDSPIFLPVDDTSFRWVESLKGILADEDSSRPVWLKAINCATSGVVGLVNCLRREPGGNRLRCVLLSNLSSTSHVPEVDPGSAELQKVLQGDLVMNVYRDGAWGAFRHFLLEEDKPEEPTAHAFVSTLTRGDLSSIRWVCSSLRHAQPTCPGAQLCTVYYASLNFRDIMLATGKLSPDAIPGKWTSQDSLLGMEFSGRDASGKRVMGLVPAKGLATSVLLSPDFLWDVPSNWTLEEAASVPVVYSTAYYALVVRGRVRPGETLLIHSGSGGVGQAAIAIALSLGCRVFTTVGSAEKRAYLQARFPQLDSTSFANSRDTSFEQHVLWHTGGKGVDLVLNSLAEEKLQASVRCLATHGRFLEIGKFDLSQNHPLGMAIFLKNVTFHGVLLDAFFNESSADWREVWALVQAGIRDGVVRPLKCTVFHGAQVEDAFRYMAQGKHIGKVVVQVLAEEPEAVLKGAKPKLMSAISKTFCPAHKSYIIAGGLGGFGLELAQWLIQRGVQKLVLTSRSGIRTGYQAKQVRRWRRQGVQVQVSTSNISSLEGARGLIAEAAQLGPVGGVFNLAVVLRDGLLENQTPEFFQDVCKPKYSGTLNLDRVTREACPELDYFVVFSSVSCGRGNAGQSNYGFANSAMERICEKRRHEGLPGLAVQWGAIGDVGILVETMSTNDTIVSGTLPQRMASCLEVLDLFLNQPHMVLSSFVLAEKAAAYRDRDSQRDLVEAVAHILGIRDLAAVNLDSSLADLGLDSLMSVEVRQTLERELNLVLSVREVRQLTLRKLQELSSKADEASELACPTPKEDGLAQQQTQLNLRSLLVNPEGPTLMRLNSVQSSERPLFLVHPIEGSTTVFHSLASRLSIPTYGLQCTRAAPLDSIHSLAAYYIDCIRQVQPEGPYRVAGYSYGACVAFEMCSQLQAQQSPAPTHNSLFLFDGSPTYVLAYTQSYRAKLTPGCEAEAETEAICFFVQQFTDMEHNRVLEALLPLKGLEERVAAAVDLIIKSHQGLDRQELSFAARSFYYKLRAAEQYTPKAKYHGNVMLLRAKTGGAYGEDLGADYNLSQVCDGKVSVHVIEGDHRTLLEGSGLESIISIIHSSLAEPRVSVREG

In the case of `CCOP(=S)(OCC)Oc1ccc2c(C)c(Cl)c(=O)oc2c1`, the molecule was classed as inactive in experiment [1], in experiment [4], in experiment [5], in experiment [6], in experiment [7] and in experiment [8]. For the same molecule, the concentration at half-maximal activity (AC50) (as a rule, the concentration giving half of the maximal activity seen) in experiment [2] was 1.23 µM (active); in experiment [3], 2.59 µM (active).
Consider `C[Si](Cn1cncn1)(c1ccc(F)cc1)c1ccc(F)cc1`, for which the outcome in experiment [3], in experiment [4] and in experiment [6] was inactive. Moreover, the concentration at half-maximal activity (AC50) is 91.6 µM (active) in experiment [5], 50 µM (active) in experiment [7] and 40.3 µM (active) in experiment [8].
With `FC(F)C(F)(F)OCC(Cn1cncn1)c1ccc(Cl)cc1Cl` (centres undefined), the call in experiment [1], in experiment [2] and in experiment [3] was inactive. For the same molecule, the AC50 is 72.2 µM (active) in experiment [4], 81.5 µM (active) in experiment [5], 33.6 µM (active) in experiment [7] and 97.3 µM (active) in experiment [8].
For `CCc1cccc(C)c1N(C(=O)CCl)C(C)COC` (centres undefined), the molecule was classed as inactive in experiment [3], in experiment [4], in experiment [5], in experiment [6], in experiment [7] and in experiment [8].
For the molecule `COc1ccc(C(=CC(=O)N2CCOCC2)c2ccc(Cl)cc2)cc1OC`, the AC50 in experiment [1] is 35.2 µM (active). The result in experiment [2], in experiment [3], in experiment [4], in experiment [5], in experiment [6] and in experiment [7] was inactive. Moreover, the result in experiment [8] was inactive.
In the case of `COc1cccc(C(=O)NN(C(=O)c2cc(C)cc(C)c2)C(C)(C)C)c1C`, the outcome in experiment [3], in experiment [4], in experiment [5], in experiment [6], in experiment [7] and in experiment [8] was inactive.
For the molecule `O=c1ccc(=O)[nH][nH]1`, the molecule was classed as inactive in experiment [4], in experiment [5], in experiment [6], in experiment [7] and in experiment [8].
`CC(C)N(C(=O)SCC(Cl)=C(Cl)Cl)C(C)C`: the result in experiment [4], in experiment [5], in experiment [6], in experiment [7] and in experiment [8] was inactive.
Take `CCCSP(=O)(OCC)SCCC`: the call in experiment [1], in experiment [2], in experiment [3], in experiment [4], in experiment [5] and in experiment [6] was inactive. For the same molecule, the outcome in experiment [7] and in experiment [8] was inactive.
Consider `C#CCC1=C(C)C(OC(=O)C2C(C=C(C)C)C2(C)C)CC1=O` (centres undefined), for which the call in experiment [3], in experiment [4], in experiment [5], in experiment [6], in experiment [7] and in experiment [8] was inactive.
As to `CCOP(=O)(NC(C)C)Oc1ccc(SC)c(C)c1` (centres undefined), the outcome in experiment [1], in experiment [4], in experiment [5], in experiment [7] and in experiment [8] was inactive. In addition, the results for the AC50 in experiment [2] and in experiment [3] were 17.4 µM (active) and 32.2 µM (active), respectively.
Regarding `CNc1cnn(-c2cccc(C(F)(F)F)c2)c(=O)c1Cl`, the result in experiment [1], in experiment [2], in experiment [3], in experiment [4], in experiment [6] and in experiment [7] was inactive. The outcome in experiment [8] was inactive. The AC50 in experiment [5] is 18 µM (active).
In the case of `CNC(=O)ON=C(C)SC`, the outcome in experiment [1], in experiment [2], in experiment [3], in experiment [4], in experiment [5] and in experiment [6] was inactive. Moreover, the outcome in experiment [7] and in experiment [8] was inactive.
On to `CCOP(=S)(OCC)Oc1ccc([N+](=O)[O-])cc1`, for which the AC50 in experiment [1] is 1.93 µM (active); in experiment [2] it was 0.775 µM (active); in experiment [3] it was 0.444 µM (active). Further, the outcome in experiment [4], in experiment [6], in experiment [7] and in experiment [8] was inactive.
For `Nc1nc(N)nc(NC2CC2)n1`, the result in experiment [1], in experiment [2], in experiment [3], in experiment [4], in experiment [5] and in experiment [6] was inactive. For the same molecule, the call in experiment [7] and in experiment [8] was inactive.
Regarding `Cc1cc(C2CC2)nc(Nc2ccccc2)n1`, the result in experiment [4], in experiment [6], in experiment [7] and in experiment [8] was inactive. Moreover, the AC50 in experiment [5] is 50 µM (active).
Regarding `CCCOCC(=Nc1ccc(Cl)cc1C(F)(F)F)n1ccnc1`, the AC50 in experiment [1] was 0.105 µM (active); in experiment [2], 0.165 µM (active); in experiment [3] it was 0.336 µM (active); in experiment [5], 50 µM (active). The molecule was called inactive in experiment [4], in experiment [6], in experiment [7] and in experiment [8].
`O=C(O)c1cc(Oc2ccc(C(F)(F)F)cc2Cl)ccc1[N+](=O)[O-]`: the outcome in experiment [1], in experiment [2], in experiment [3], in experiment [4], in experiment [5] and in experiment [6] was inactive. Besides, the call in experiment [7] and in experiment [8] was inactive.

The values are drawn from PubChem BioAssay (EPA / NIEHS).
